Mito fusion act – blocks mitochondrial division or promotes mitochondrial fusion | Potency, µM (titrated, usually from 46.1 µM), most hits filed as activators | S. cerevisiae fusion-defective mutant growth rescue, CellTiterGlo 48 h | hit rate 0.23% among 320,000; further: nearly all actives have a fitted effect of over 45% in size
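Growth-rescue viability read-out: after 48 h at the non-permissive 37C in glycerol/ethanol YPEG, yeast mitochondrial fusion mutants are measured by CellTiterGlo luminescence; compounds (23 nl pinned per well) restoring growth score as division inhibitors or fusion activators.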
IDH1 R132H inh – inhibitors of human mutant IDH1 R132H; IDH1-R132H enzyme, NADPH consumption, diaphorase/resazurin fluorescence; Potency, µM (series often up to 76.6 µM), most hits filed as inhibitors; hit rate 0.093% among 390,000; further: nearly all actives have a fitted effect of over 65% in size
Target sequence (O75874 whole entry R132H, stated change not applied): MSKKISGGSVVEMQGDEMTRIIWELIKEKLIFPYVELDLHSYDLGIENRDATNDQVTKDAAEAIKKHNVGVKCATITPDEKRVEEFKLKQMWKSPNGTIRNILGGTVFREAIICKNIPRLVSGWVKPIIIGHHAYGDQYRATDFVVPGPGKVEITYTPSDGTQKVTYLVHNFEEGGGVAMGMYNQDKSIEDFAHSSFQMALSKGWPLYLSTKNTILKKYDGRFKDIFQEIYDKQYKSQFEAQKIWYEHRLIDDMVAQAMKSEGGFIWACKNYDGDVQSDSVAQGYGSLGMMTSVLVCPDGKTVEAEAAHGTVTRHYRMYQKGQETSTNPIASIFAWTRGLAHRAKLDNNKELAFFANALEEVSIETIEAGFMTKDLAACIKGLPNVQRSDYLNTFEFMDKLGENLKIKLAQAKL
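IDH1-R132H (0.5 ug/mL) preincubated 30 min with compound, then NADPH (0.016 mM) and alpha-KG (2 mM) added; 80 min at RT, pH 7.5. Remaining NADPH coupled via diaphorase/resazurin to fluorescence (540/590 nm); concentration-response curves normalized to no-enzyme control.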
A549 viability – A549 cytotoxicity, counter-screen for Nrf2 inhibitors; hit rate 0.16% among 390,000; A549 ARE-Fluc cells, CellTiter-Fluor viability, 18-24 h; Potency, µM (series often up to 46 µM), usual class: inhibitors
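Cytotoxicity counterscreen: CellTiter-Fluor fluorescence was measured in A549 ARE_Fluc cells after 18-24 h of compound exposure in a concentration series. The subsequent BugLite luminescent read reports ARE-luciferase activity.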
TrxR1 substrate – substrates of rat thioredoxin reductase 1 | hit rate 0.01% among 390,000 | AID 588456 | Potency, µM (series often up to 114 µM) | O89049 | purified TrxR1 substrate turnover, NADPH consumption readout; further: nearly all actives have a fitted effect of over 50% in size
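Rat TrxR1, dispensed at 90 nM, was prereduced with 400 uM NADPH (final) for 5 min at ~22 deg C, then incubated with compound 15 min before 400 uM selenite. A first-read NADPH fluorescence drop versus no-compound background flagged substrates.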
Nrf2 block – blocks Nrf2 signaling. A549 ARE-Fluc reporter, luciferase luminescence, 18-24 h. Potency, µM (titrated, usually from 46 µM), most hits filed as inhibitors. hit rate 2.1% among 360,000. AID 504444; further: nearly all actives have a fitted effect of over 60% in size
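In this cell-based qHTS, ARE-driven firefly luciferase in A549 cells reports Nrf2 activity; the luminescent signal after BugLite lysis is the measured value, with a prior CellTiter-Fluor read for cell health.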
rTrxR1 inhibitor – inhibitors of rat thioredoxin reductase 1. O89049. recombinant rTrxR1, NADPH fluorescence consumption, selenite substrate. Potency, µM (doses to about 114 µM), actives largely listed as inhibitors. hit rate 1% among 390,000. AID 588453; further: nearly all actives have a fitted effect of over 65% in size
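Rat TrxR1 (90 nM in the dispensed reagent) was pre-reduced with 400 uM NADPH for 5 min at room temperature, then incubated with compound for 15 min. After 400 uM selenite was added, NADPH fluorescence (Ex 340/Em 450 nm) was followed for 8 min.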
Large screens that a line does not name were inactive. Rows were chosen to be rich in hits. Some 3.1% of all compounds tested hit in one or more screens of this group. The call rests on the fitted dose curve; in most records, active means well fitted curve in the direction sought with a large enough effect; inconclusive means small, poorly fitted or top-dose-only effect, or another doubt; inactive means no such curve, though single readings can be large; an effect the other way counts as inactive or inconclusive.

Cc1ccc(C)c2c(/C=C/c3ccc(N(C)C)cc3)ccnc12	none (no result: Mito fusion act, IDH1 R132H inh, A549 viability, Nrf2 block)
Cc1cccc(N2CCN(C(=O)c3cnn(-c4cccc(Cl)c4C)c3C3CCNCC3)CC2)c1C	Nrf2 block inconclusive (no result: Mito fusion act)
CCOC(=O)c1cc(-c2ccc(/C=C3/C(=O)NC(=O)C(C#N)=C3C)o2)ccc1Cl	Nrf2 block inconclusive, rTrxR1 inhibitor 10µM
CCc1ccc(-c2nc(CS(=O)CC(=O)O)c(C)o2)cc1 (centres undefined)	rTrxR1 inhibitor 3.5µM
Fc1ccc(-c2csc3ncnc(N4CCN(Cc5ccccc5)CC4)c23)cc1	none
C=CC1=CCN(S(=O)C(C)(C)C)[C@@H]1CCO (some centres undefined)	Nrf2 block inconclusive, rTrxR1 inhibitor 50µM (no result: Mito fusion act)
COc1ccc(N(CC(=O)NCCc2ccc(C)cc2)S(=O)(=O)c2c(C)noc2C)cc1	Nrf2 block 23µM
COc1ccc(CNC(=O)CN2C(=O)CCCc3ccccc32)cc1	Nrf2 block inconclusive (no result: Mito fusion act)
Cc1cc(Nc2ccc(F)cc2F)nc(-n2nc(C)cc2C)n1	none (no result: Mito fusion act, Nrf2 block)
COCCn1c(-c2ccc(OC(F)(F)C(F)C(F)(F)F)cc2)nc2c1c(=O)[nH]c(=O)n2CC(C)C (centres undefined)	Nrf2 block 18.4µM

Bioassay records: PubChem BioAssay, National Center for Advancing Translational Sciences (NCATS)
